High-throughput results as filed in PubChem BioAssay.
ERK AVP block – blocks ERK signaling stimulated by vasopressin | HEK293-V1b, vasopressin-stimulated pERK AlphaScreen | Potency, µM (top dose mostly 57.5 µM), for the others: at the highest dose activity, negative = inhibition, hits mostly inhibitors | 72,000 tested, 0.99% active | AID 995; note: % is set by controls: 0 for no effect and ±100 for the full control effect; nearly all actives have a fitted effect of over 55% in size
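Phosphorylated ERK1/2 detected via AlphaScreen bead proximity in lysates of V1b-expressing HEK293 cells given 25 nM vasopressin for 5 min after 30 min compound exposure (37 °C). AC50 from Hill equation; basal DMSO 0%, vasopressin 100%.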
HEK293 cAMP ctrl – counter-screen for TSHR agonists: cAMP increase in parental HEK293 | parental HEK293 CNG cAMP sensor, membrane potential fluorescence | Potency, µM (titrated, usually from 57.1 µM), for the others: at the highest dose activation, usual class: activators | 73,000 tested, 2.5% active | AID 938; note: % of control where 0% means no effect; nearly all actives have a fitted effect of over 55% in size
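Counterscreen for endogenous-receptor signalling: CNG-channel HEK 293 cells report cAMP rise by membrane depolarization. After 60 min dye equilibration with 100 uM RO 20-1724, compounds incubated 30 min before bottom-read fluorescence at 590 nm.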
TSHR agonist – agonists of human thyroid stimulating hormone receptor | HEK293-CNG-TSHR cells (CNG channel as cAMP sensor), membrane potential dye, cAMP | Potency, µM (highest dose often 57.1 µM), for inactives: top-dose activation, most hits filed as activators | 73,000 tested, 0.48% active; active = well fitted activation curve with a large enough effect in the main read-out, with a control signal flat, not every such curve was filed as active; inconclusive = small, poorly fitted or top-dose-only effect, or a change in a side signal; inactive = no such curve, though single readings can be large or run the other way; % of control where 0% means no effect;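 note: the control signal comes from parental cells without the receptor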
Target sequence (P16473 whole entry, looked up): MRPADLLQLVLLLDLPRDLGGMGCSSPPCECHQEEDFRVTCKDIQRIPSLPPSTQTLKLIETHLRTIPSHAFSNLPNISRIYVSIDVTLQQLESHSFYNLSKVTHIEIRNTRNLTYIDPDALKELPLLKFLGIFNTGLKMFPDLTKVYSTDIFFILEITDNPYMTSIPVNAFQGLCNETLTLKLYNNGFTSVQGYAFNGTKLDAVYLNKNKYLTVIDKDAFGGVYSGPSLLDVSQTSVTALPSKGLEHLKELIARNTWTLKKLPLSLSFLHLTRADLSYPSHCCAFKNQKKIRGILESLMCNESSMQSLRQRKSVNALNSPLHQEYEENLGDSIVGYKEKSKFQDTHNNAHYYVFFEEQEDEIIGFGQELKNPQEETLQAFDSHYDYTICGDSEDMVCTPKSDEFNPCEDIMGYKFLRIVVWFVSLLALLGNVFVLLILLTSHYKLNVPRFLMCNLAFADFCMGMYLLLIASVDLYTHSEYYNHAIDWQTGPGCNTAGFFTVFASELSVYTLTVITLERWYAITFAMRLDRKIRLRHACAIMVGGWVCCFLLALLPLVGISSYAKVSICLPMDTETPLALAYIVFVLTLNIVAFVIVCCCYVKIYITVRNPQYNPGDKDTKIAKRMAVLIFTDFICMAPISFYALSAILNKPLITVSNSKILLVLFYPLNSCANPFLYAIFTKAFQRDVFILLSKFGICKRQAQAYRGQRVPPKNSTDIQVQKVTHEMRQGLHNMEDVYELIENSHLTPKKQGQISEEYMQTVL
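HEK 293 cells stably expressing TSHR and a cAMP-gated CNG channel; parental CNG-only cells as counterscreen. Cells preloaded 60 min with membrane potential dye plus 100 uM RO 20-1724, then compound 30 min; fluorescence read at 590 nm.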
CRE Fsk mod – alters forskolin-stimulated CRE reporter signaling in CHO cells; CHO CRE-bla reporter (cAMP response element driving beta-lactamase), forskolin EC10, beta-lactamase ratio; Potency, µM (highest dose often 38.2 µM), for inactives: at the highest dose activity change, negative = inhibition, actives largely listed as activators; AID 662; 71,000 tested, 2.5% active; active = well fitted activation curve with a large enough effect in the signal ratio, with a control signal flat, not every such curve was filed as active; inconclusive = small, poorly fitted or top-dose-only effect, or effect the other way, or a change in a side signal; the % refers to the signal ratio; note: % of control where 0% means no effect
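Modulation of forskolin signalling: compounds in titration series added with EC10 NKH 477 to CHO cells carrying a CRE-driven beta-lactamase reporter, 3 h, 37C. CCF4 FRET ratio (460/530 nm, ex 405 nm) gives %activity and AC50.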
Active calls of the source: *; ? = inconclusive; · = no result shown; [ ] = dose if it differs, or a comment. Rows were chosen to be rich in hits. Some 6% of all compounds tested hit in one or more screens of this group. Unless noted, calls come from the whole dose curve; as a rule, active = well fitted curve in the direction sought with a large enough effect; inconclusive = small, poorly fitted or top-dose-only effect, or another doubt; inactive = no such curve, though single readings can be large; an effect the other way counts as inactive or inconclusive. Potency is the fitted concentration of half-maximal effect.

SMILES | ERK AVP block | HEK293 cAMP ctrl | TSHR agonist | CRE Fsk mod
O=C(CCN1C(=O)c2ccccc2C1=O)N1CCN(c2ccccn2)CC1 | -27% | 6% | 6% | -1%
O=C(O)c1ccccc1C(=O)N1CCN(c2cccc(Cl)c2)CC1 | -12% | 7% | 3% | -17%
COc1ccc2[nH]c(=O)c(C(c3nnnn3C3CCCCC3)N3CCN(C)CC3)cc2c1 (centres undefined) | -9% | 2% | 17% | -1%
Cc1ccc(Cl)cc1N1CCN(Cc2nnnn2C2CCCCC2)CC1 | -18% | 13µM* | ? | 10%
COc1ccc2oc(-c3ccccc3)c(OC)c(=O)c2c1 | 11% | 40µM* | ? | 9%
CCN(CC)CCNC(=O)c1ccc(Cc2nc3ccccc3[nH]2)cc1 | · | -18% | 16% | ·
COc1ccc(OC)c(C2CC(=O)c3c([nH]c(C(=O)OC(C)C)c3C)C2)c1 (centres undefined) | -26% | 30% | 27% | 3.2µM*
COC(=O)c1cc(-c2ccc(OC)c(OC)c2)on1 | 7.9µM* | 10% | 15% | ?
CC(C)CCSc1nc2c(c(=O)[nH]c(=O)n2C)n1CCCc1ccccc1 | · | 4% | 12% | 3.2µM*
Cc1cccc(OCc2nnc(SCC(=O)N(C(C)C)C(C)C)n2Cc2ccco2)c1C | -8% | 7.9µM* | ? | 13µM*
Cc1cccc(C(C)C)c1-n1nnnc1-c1ccccc1 | 20% | 20µM* | ? | 5%
CCc1cc2ccccc2nc1SCC(=O)Nc1cc(C)on1 | -10% | 25µM* | ? | 14%
CCc1nc(C)c(C#N)c2cc(OC)c(OC)cc12 | 25µM* | 4% | 9% | ?
Cc1cnc(N)c2c(=O)oc3ccccc3c12 | · | -1% | 0% | 13µM*
COc1ccc(C(=O)CSc2nnc(Cc3ccccc3)o2)cc1 | -20% | 18% | · | -3%
Nc1c(C(=O)OCC2CCCO2)c2nc3ccccc3nc2n1C1CCCC1 (centres undefined) | ? | 25% | 23% | 2.5µM*
O=C1NC(=O)C(CC(=O)N(Cc2ccco2)C2(C(=O)NC3CCCC3)CCCCC2)N1 (centres undefined) | 6% | ? | ? | 8%
CN1CCC(CNC(=O)c2ccc(Cc3nc4ccccc4[nH]3)cc2)CC1 | · | -21% | 9% | ·
Cc1ccnc(SCC(=O)Nc2oc(-c3ccccc3)c(-c3ccccc3)c2C#N)n1 | -19% | ? | ? | 10µM*
O=C1NC(c2ccco2)Nc2sc3c(c21)CCN(Cc1ccccc1)C3 (centres undefined) | -8% | -1% | -1% | 3.2µM*
COC(=O)[C@@]1(Cc2ccccc2)[C@H]2c3cc(C(=O)N4CCCC4)n(Cc4nc5ccccc5[nH]4)c3C[C@H]2CN1C(=O)c1ccccc1 | -16% | ? | ? | -27%
COc1ccc(-c2ccc3c(n2)CCCN3C[C@H](O)CN2CCCc3nc(C)c(C)cc32)cc1 | 0%[11.5 µM] | -7%[11.4 µM] | -11%[11.4 µM] | ·
CC(C)(C)NS(=O)(=O)c1ccc(OCC(=O)Nc2ccc3c(c2)OCCO3)cc1 | 18% | 0% | -1% | -1%
O=C(c1csnn1)N1CCC2(CC1)CCN(c1ccncc1)CC2 | 14% | -4% | 10% | 6%
COc1ccccc1-c1ccc2ncnc(NCc3ccccc3)c2c1 | 16µM* | ? | ? | -19%
SMILES | ERK AVP block | HEK293 cAMP ctrl | TSHR agonist | CRE Fsk mod
COc1cccc(-c2cc(C(=O)N3CCCc4ccccc43)no2)c1 | 44% | 16µM* | ? | ?
COc1ccc(C[C@@H]2c3cc(OC)c(OC)cc3CC[N@+]2(C)CCC(=O)OCCCCCOC(=O)CC[N@@+]2(C)CCc3cc(OC)c(OC)cc3[C@H]2Cc2ccc(OC)c(OC)c2)cc1OC | 10%[25.7 µM] | -6%[25.6 µM] | -11%[25.6 µM] | 9%[17.1 µM]
O=C(Nc1cccc(F)c1)N1CC=C(n2c(=O)[nH]c3ccccc32)CC1 | 20µM* | -10% | -8% | -15%
CCOC(=O)COc1cc2c(C(=O)OCC)c(C)oc2cc1Br | 20% | ? | ? | 21%
Cc1ccc(-c2nnn(CC(=O)N(Cc3cccs3)C(C(=O)NC3CCCC3)c3ccco3)n2)o1 (centres undefined) | -8% | 13µM* | ? | 6%
CCOC(=O)C(Sc1nnc2c3ccccc3n(CC)c2n1)C(=O)OCC | -4% | 3% | · | ?
CCC(C)(C)NC(=O)C(c1ccccc1F)N(Cc1ccco1)C(=O)Cn1nnc2ccccc21 (centres undefined) | -15% | 16µM* | ? | -10%
COc1ccc(C(=O)N2CCC[C@@]3(CCN(c4ncccn4)C3)C2)cc1 | -16% | 1% | 7% | 4%
O=S(=O)(c1ccc(SCCO)nc1)N1CCCC1 | -15% | -7% | -3% | -13%
CC1(C)C(=O)NC2=C1C(=O)C(=O)c1ccccc12 | -28% | -2% | -11% | 9%
COc1ccccc1NC(=O)C1(C)Cc2ccccc2C(=O)O1 (centres undefined) | 28% | 12% | 9% | 14%
CCCn1c(=O)c2ccccc2n2c(SCc3nc4ccccc4s3)nnc12 | 14% | ? | ? | ?
CC(C)=CCC/C(C)=C/CO/N=C1/C[C@@H](O)[C@@H](O)[C@@H]2[C@H]3C(=O)N(c4ccc(F)cc4F)C(=O)[C@@H]3CC[C@H]12 | 12%[11.5 µM] | 1%[11.4 µM] | 1%[11.4 µM] | ·
O=C(C1CC1c1ccccc1)N1CCN(c2cccc(Cl)c2)CC1 (centres undefined) | 10% | 32µM* | ? | -2%
Cc1cccc(-n2nnnc2SC(C)C(=O)NCCC2=CCCCC2)c1 (centres undefined) | -6% | 13µM* | ? | -12%
CCOC(=O)N1CCC(NC(=O)c2cc3c(-c4ccc(OC)c(OC)c4)nn(C)c3s2)CC1 | 9% | 2% | 4% | ?
COc1ccc(NC(=O)N2CCC3(CC2)CCN(C(=O)c2ccncc2)CC3)cc1 | 12% | 8% | -1% | 2%
CCOc1ccccc1Cn1c(=O)oc2ccc(C)cc21 | 2% | 25µM* | ? | ?
N#Cc1nc(-c2ccco2)oc1N1CCN(c2cccc(Cl)c2)CC1 | ? | 20µM* | ? | ?
O=c1oc2c(CN3CCOCC3)c(O)ccc2c2c1CCCC2 | -8% | 5% | 19% | 10µM*
CC(C)[C@@H](CC(=O)N[C@@H]1CCCC[C@H]1C(=O)N[C@H](CC(=O)N[C@@H](CCC(=O)O)CC(=O)O)Cc1ccccc1)NC(=O)C[C@H](Cc1ccccc1)NC(=O)[C@@H]1CCCC[C@H]1N | · | -1% | 2% | -16%
Cc1csc2nc(CSc3nc4ccccc4o3)c(Br)n12 | -15% | 25µM* | ? | 2.5µM*
Cc1ccccc1OCC(=O)Nc1ccccc1N1CCCCC1 | 42% | ? | ? | ?
CC(C)(C)c1ccc(O)c(CN(Cc2cc(C(C)(C)C)ccc2O)c2ccccc2)c1 | -1%[11.5 µM] | -4%[11.4 µM] | 7%[11.4 µM] | ?
CC1=C(C(=O)OCc2ccccc2)C(c2ccc(C(C)(C)C)cc2)NC(=O)N1CCCCCC(=O)O (centres undefined) | 20% | 20µM* | ? | ?
Cc1ccc(-n2nnc3c(=O)n(Cc4cc(C)ccc4C)cnc32)cc1 | 5% | 20µM* | ? | 19%
CN1CCN(C(=O)c2cc(Cl)ccc2Cl)CC1 | 4% | 32µM* | ? | -2%
